# Results published in PubChem BioAssay AID624255 (Broad Institute, 2012).
# “And” between values parts separate entries of the source, which are not always exact repeats. Identical values can stand only once. About 4,600 (6%) of roughly 77,000 compounds were called active. Not shown: some 1% with an inconclusive outcome. This is one part of a sample in which actives are shown more often than they occur.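 How the source made its calls: active means mean inhibition above about 93%, with at least 55% of replicates each passing it (limit read from the data, passing the limit was not always enough); inconclusive means only one of those two conditions holds; inactive means neither condition holds.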
# Test: growth inhibition of T. cruzi in host fibroblasts – cell-based, beta-gal Tulahuen parasites, NIH3T3 host, luminescence, primary screen (AID 624255)
# Conditions: T. cruzi beta-gal in NIH3T3, GalScreen luminescence, 90 h; at 8.34 µM; hits give high values
row,SMILES,inhibition
1,O=C(c1cccc(F)c1)N1CCCCN2[C@H](CO)[C@@H](c3ccc(-c4cncnc4)cc3)[C@H]2C1,44.2% (inactive)
2,CCCNC(=O)Nc1ccc2c(c1)C(=O)N(C)[C@H]1CC[C@H](CC(=O)NC3CCC3)O[C@H]1CO2,57.7% (inactive)
3,CCNC(=O)C[C@@H]1CC[C@H]2[C@@H](COc3ccc(NC(=O)c4ccccc4Cl)cc3C(=O)N2C)O1,1.97% (inactive)
4,C[C@H](CO)N1C[C@H](C)[C@H](CN(C)Cc2ccccc2)Oc2ncc(-c3ccccc3)cc2C1=O,23.4% (inactive) and 14.8% (inactive)
5,CC(C)NC(=O)N(C)C[C@H]1Oc2ncc(C#CC3CCCCC3)cc2C(=O)N([C@H](C)CO)C[C@@H]1C,84.2% (inactive)
6,CC(C)C#Cc1cnc2c(c1)C(=O)N([C@H](C)CO)C[C@@H](C)[C@H](CN(C)Cc1ccccc1)O2,-6.87% (inactive)
7,C[C@H](CO)N1C[C@H](C)[C@H](CN(C)S(=O)(=O)c2cccc(F)c2)Oc2ncc(/C=C/c3ccccc3)cc2C1=O,107% (active)
8,CCCNC(=O)N(C)C[C@@H]1Oc2ncc(C#Cc3ccccc3F)cc2C(=O)N([C@@H](C)CO)C[C@H]1C,116% (active)
9,COc1cccc(S(=O)(=O)N[C@H]2CC[C@@H](CC(=O)NCc3ccc(F)cc3)O[C@@H]2CO)c1,47.6% (inactive)
10,C[C@H](O)C#Cc1ccc([C@@H]2[C@H]3CN(S(=O)(=O)c4ccccc4)CCCCN3[C@H]2CO)cc1,107% (active)
11,O=C(C[C@@H]1CC[C@@H]2[C@H](COC[C@@H](O)CN2S(=O)(=O)c2ccccc2)O1)NCC1CCCCC1,34.1% (inactive)
12,C[C@@H](O)C#Cc1ccc([C@@H]2[C@H]3CN(C(=O)c4ccc5c(c4)OCO5)CCCCN3[C@H]2CO)cc1,71.8% (inactive)
13,CNC[C@H]1OCCCC[C@@H](C)Oc2ccc(NC(=O)Nc3ccc(C(F)(F)F)cc3)cc2C(=O)N([C@H](C)CO)C[C@H]1C,69.3% (inactive)
14,COCC(=O)N(C)C[C@H]1[C@@H](c2ccc(-c3cccnc3)cc2)[C@H](CO)N1C(C)=O,84.3% (inactive)
15,C[C@H]1CN([C@@H](C)CO)S(=O)(=O)c2ccc(C#Cc3ccccc3)cc2O[C@H]1CN(C)S(=O)(=O)c1cn(C)cn1,27.9% (inactive)
16,COc1ccc(NC(=O)N[C@@H]2CC[C@H](CC(=O)NC3CCC3)O[C@H]2CO)cc1,16% (inactive)
17,C[C@@H]1CN([C@H](C)CO)C(=O)Cc2cc(NC(=O)CCN3CCOCC3)ccc2O[C@H]1CN(C)CC1CC1,37.8% (inactive)
18,C[C@@H]1CN([C@@H](C)CO)S(=O)(=O)c2ccc(C#CC3CCCC3)cc2O[C@H]1CN(C)S(C)(=O)=O,-41.8% (inactive)
19,C[C@@H]1CCCCO[C@@H](CN(C)S(=O)(=O)c2ccc(F)cc2)[C@@H](C)CN([C@@H](C)CO)C(=O)c2cc(NC(=O)Nc3ccc(F)cc3)ccc2O1,55.8% (inactive)

row,SMILES,inhibition
1,C[C@H](CO)N1C[C@H](C)[C@H](CN(C)C(=O)C2CC2)Oc2ncc(C#Cc3ccccc3)cc2C1=O,60.3% (inactive)
2,CCC(=O)N1[C@@H]2c3ccc(-c4cccnc4)c(=O)n3C[C@H]1[C@H](CO)[C@H]2C(=O)N1CCc2ccccc2C1,29.4% (inactive)
3,COC(=O)[C@@H]1[C@@H](CO)[C@@H]2Cn3c(ccc(-c4ccccc4)c3=O)[C@@H]2N1C(=O)C1CC1,59.9% (inactive)
4,CCC(=O)N1C[C@H](C)[C@H](OC)CN(C)C(=O)c2ccc(NC(=O)Nc3ccccc3)cc2OC[C@H]1C,-75.2% (inactive)
5,C[C@@H]1CN([C@@H](C)CO)S(=O)(=O)c2ccc(C#CCC3CCCC3)cc2O[C@H]1CN(C)C(=O)CC1CC1,116% (active)
6,O=S(=O)(Cc1ccccc1)N1CCCCN2[C@@H](CO)[C@H](c3ccc(-c4cccnc4)cc3)[C@@H]2C1,106% (active)
7,COc1ccc(-c2ccc3c(c2)O[C@@H](CN(C)CC2CCOCC2)[C@@H](C)CN([C@@H](C)CO)S3(=O)=O)cc1,40.6% (inactive)
8,CCCN(C)C[C@H]1Oc2cc(C#CC3CCCC3)ccc2S(=O)(=O)N([C@H](C)CO)C[C@@H]1C,98.6% (active)
9,N#C[C@@H]1[C@H](c2ccc(C#Cc3cccc(F)c3)cc2)[C@@H](CO)N1C(=O)C1CCCC1,97.3% (active)
10,CC(C)c1cn(CC[C@@H]2CC[C@@H](NC(=O)C3CC3)[C@H](CO)O2)nn1,10.2% (inactive)
11,COc1ccc(NC(=O)N(C)C[C@H]2Oc3cc(-c4ccncc4)ccc3S(=O)(=O)N([C@H](C)CO)C[C@H]2C)cc1,70.2% (inactive)
12,COc1ccc(S(=O)(=O)Nc2ccc3c(c2)CC(=O)N([C@@H](C)CO)C[C@H](C)[C@@H](CN(C)Cc2ccc(C(=O)O)cc2)O3)cc1,-13.7% (inactive)
13,C[C@@H]1CCCCO[C@@H](CN(C)Cc2ccc(C(=O)O)cc2)[C@@H](C)CN([C@@H](C)CO)C(=O)c2cc(NC(=O)Nc3ccc(C(F)(F)F)cc3)ccc2O1,14.7% (inactive)
14,CCC(=O)N1CCCCN2[C@H](C1)[C@@H](c1ccc(/C=C/c3ccccc3)cc1)[C@@H]2CO,105% (active)
15,C[C@H]1CN([C@@H](C)CO)C(=O)c2cccc(NS(=O)(=O)c3cn(C)cn3)c2O[C@@H]1CN(C)CC1CCCCC1,96.2% (active)
16,C[C@@H]1CCCCO[C@H](CN(C)Cc2ccc(Cl)c(Cl)c2)[C@@H](C)CN([C@@H](C)CO)C(=O)c2cc(NC(=O)Nc3ccccc3)ccc2O1,70.7% (inactive)
17,C[C@@H]1CN([C@@H](C)CO)S(=O)(=O)c2ccc(C3=CCCC3)cc2O[C@@H]1CN(C)Cc1ccncc1,69.1% (inactive)
18,COc1cccc(S(=O)(=O)N[C@@H]2CC[C@@H](CCNC(=O)Cc3ccncc3)O[C@H]2CO)c1,80.6% (inactive)
19,COc1ccc(S(=O)(=O)Nc2ccc3c(c2)C(=O)N([C@H](C)CO)C[C@@H](C)[C@@H](CN(C)CC2CCCCC2)OCCCC[C@@H](C)O3)cc1,110% (active)

row,SMILES,inhibition
1,O=C(Nc1ccccc1)N[C@H]1CC[C@H](CCNC(=O)c2ccccc2F)O[C@H]1CO,22.8% (inactive)
2,C[C@@H](O)C#Cc1ccc([C@H]2[C@@H](CO)N3CCCCN(S(=O)(=O)c4ccccc4)C[C@@H]23)cc1,59.2% (inactive)
3,COc1ccc(CN(C)C[C@@H]2Oc3ccc(NS(=O)(=O)c4ccc(F)cc4)cc3C(=O)N([C@@H](C)CO)C[C@@H]2C)cc1,11.1% (inactive)
4,COc1ccccc1S(=O)(=O)N[C@@H]1CC[C@H](CC(=O)N2CCN(C)CC2)O[C@@H]1CO,-19.7% (inactive)
5,C[C@@H]1CN([C@H](C)CO)S(=O)(=O)c2ccc(C#CC3CCCC3)cc2O[C@@H]1CN(C)C(=O)Cc1ccncc1,117% (active)
6,CN1C(=O)c2cc(NS(C)(=O)=O)ccc2OC[C@H]2O[C@H](CC(=O)NCc3ccccc3)CC[C@H]21,-19.6% (inactive)
7,CC(=O)N(C)C[C@H]1Oc2cc(-c3ccc(C)cc3)ccc2S(=O)(=O)N([C@@H](C)CO)C[C@@H]1C,98.5% (inactive)
8,COc1ccc(NC(=O)N2C[C@H](O)COC[C@H]3O[C@@H](CC(=O)N4CCN(C)CC4)CC[C@@H]32)cc1,7.94% (inactive)
9,CCC(=O)N1[C@@H](CO)[C@@H]2c3ccccc3N(C(=O)c3ccccc3F)C[C@@H]21,6.74% (inactive)
10,CCCNC(=O)C[C@@H]1C[C@H]2c3cc(NC(=O)Nc4ccccc4F)ccc3O[C@H]2[C@H](CO)O1,10.8% (inactive)
11,N#C[C@@H]1[C@@H](c2ccc(C#Cc3cccc(F)c3)cc2)[C@H](CO)N1C(=O)C1CCOCC1,83.9% (inactive)
12,COc1ccc(-c2ccc3c(c2)[C@@H]2[C@@H](CCN2S(=O)(=O)c2ccccc2F)[C@H](CO)N3)cc1,36.8% (inactive)
13,OC[C@H]1[C@@H](c2ccc(/C=C/c3ccccc3)cc2)[C@H]2CN(Cc3cccnc3)CCCCN21,23.4% (inactive)
14,N#Cc1ccc(-c2ccc3c(c2)[C@H]2[C@H](CCN2Cc2ccc4c(c2)OCO4)[C@@H](CO)N3)cc1,79.2% (inactive)
15,CC(C)C#Cc1ccc([C@@H]2[C@@H](CO)N3CCCCN(C(=O)c4ccc5c(c4)OCO5)C[C@H]23)cc1,67.5% (inactive)
16,C[C@H](CO)N1C[C@H](C)[C@H](CN(C)Cc2ccccc2)OCCCC[C@H](C)Oc2ccc(NC(=O)c3ccccc3)cc2C1=O,71.5% (inactive)
17,COc1ccccc1-c1ccc2c(c1)[C@H]1[C@H](CCN1S(=O)(=O)c1ccccc1)[C@@H](CO)N2,77.3% (inactive)
18,CN1CCN(C(=O)C[C@@H]2C=C[C@@H](NS(=O)(=O)c3cccc(F)c3)[C@@H](CO)O2)CC1,-46.4% (inactive)
19,Cc1ccc(S(=O)(=O)Nc2ccc3c(c2)C(=O)N([C@@H](C)CO)C[C@H](C)[C@@H](CN(C)C(=O)Nc2ccc(F)cc2)OCCCC[C@H](C)O3)cc1,92.5% (inactive)
